Structures are written as SMILES. Among all 1,400 compounds or so, about 380 (27%) were called active. Some of the results follow. A number with no mark means an inactive call.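 How the source made its calls: active means mean inhibition above 50% across duplicate retests at 10 µM; inactive means the rest.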

The nature of the experiment: inhibition of NALP1/ASC/caspase-1 reporter signal in yeast, confirmation, NALP1 inhibitor project, S. cerevisiae, luminescence, single concentration (AID 488841).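 Further: plate controls were DMSO in galactose medium for no effect and cells in plain SD medium for full effect.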 The following applies: S. cerevisiae NALP1/ASC/Caspase-1 reporter, beta-gal luminescence; at 10 µM; stronger effect = higher value.
As a reminder, the inhibition is the relative decrease from the control value, in per cent. For `CS(=O)(=O)n1nc(-c2ccc(Cl)cc2)nc1SCc1ccccc1`, the inhibition is 36.2%. Take `Cc1cc(C)n(C(C[N+](=O)[O-])c2ccc(Cl)cc2)n1` (configuration not stated): the inhibition is 92% (active).

For the molecule `O=C(Nc1ccccc1)Nc1ccc(Br)cc1F`, the inhibition was 50.3% (active).

On to `O=[N+]([O-])c1cc(Cc2ccccc2)cc(C=Nc2ccc(N3CCOCC3)cc2)c1O`, for which the inhibition is 47.5%. As to `c1ccc2sc(Sc3ncnc4sccc34)nc2c1`, the inhibition was 44.2%. The figure for `Cc1ccc(C)c(NC(=O)c2ccc(OC(=O)c3ccco3)cc2)c1` is 36.8%. Turning to `Cc1cc(N/N=C/c2ccccc2)nc(NCc2ccccc2)n1`, the inhibition was 58.4% (active).

Turning to `Brc1cccc(OCCN2CCCCC2)c1`, the inhibition was 44.9%.

For the molecule `CS(=O)(=O)N(Cc1ccccc1)c1ccc(C(=O)Nc2cccnc2)cc1`, the inhibition is 19.7%. As for `CC(C)(C#CCN1CCCCC1)OCCOC(c1ccccc1)c1ccccc1`, the inhibition is 28.1%. The figure for `Cc1cc2ccccn2c1C(C[N+](=O)[O-])c1ccc(N(C)C)cc1` (configuration not stated) is 31.1%. Turning to `COC(=O)Cn1nc(-c2ccccc2)c2ccccc21`, the inhibition is 99.7% (active). Take `COc1ccc(N(C)C2=NS(=O)(=O)c3ccccc32)cc1`: the inhibition was 27.9%. For the molecule `COc1ccc(C(CCNCc2ccccc2F)c2ccc(F)cc2)cc1` (configuration not stated), the inhibition is 48.2%. For `CCCNCC1COc2ccccc2O1` (configuration not stated), the inhibition is 31.2%. On to `C=C(C)C1Cc2c(C)nn(-c3ccccn3)c2C1` (configuration not stated), for which the inhibition was 2.3%. Take `CC(C)CCN(C(=O)Nc1ccccc1)C(C)c1cccs1` (configuration not stated): the inhibition was 29.9%.

As to `CCOC(=O)C(=O)NNc1ccc(Cl)cc1`, the inhibition is 40.9%. For the molecule `CC1(C)Cc2c(c(N3CCOCC3)nc3sc4c(NCCN5CCOCC5)nnnc4c23)CS1`, the inhibition was 27.2%.

`COC(=O)c1c(N)c(C#N)c2n1CCCCC2`: the inhibition was 21%. `O=C(C[n+]1ccc(C(=O)N/N=C/c2ccc(OCc3ccccc3)cc2)cc1)c1ccccc1`: the inhibition was 58.6% (active).

On to `CCCCCCCCCCCCCCCC[n+]1ccc(/C=N/O)cc1`, for which the inhibition was 82% (active). As to `Cc1ccc(Nc2cc(C)nc(NCc3ccccc3)n2)cc1`, the inhibition was 58.3% (active).

In the case of `CCOc1ccc(NC(=O)c2csc3c2CCCC3)cc1`, the inhibition was 52.4% (active). In the case of `Cc1ccc(OCCCCN(C)Cc2ccccc2)c(Br)c1`, the inhibition was 61.5% (active). The result for `Cc1sc2ncnc(N/N=C/c3ccccc3O)c2c1C` reads 40.2%; that for `Cc1ccc2nc(NC(=O)c3ccc4ncsc4c3)sc2c1`, 30.2%. In the case of `CC(C)Oc1ccc(Cc2cnc(N)nc2N)cc1`, the inhibition is 9.95%. As for `COc1cccc(CNC(=O)CSc2ccc(-c3ccncc3)nn2)c1`, the inhibition was 34.1%.

`Cc1ccc(NC(=O)Cn2cccc2)c(C)c1`: the inhibition is 27.8%.

Regarding `COC(=O)c1ccc(Cn2cnc3c(cnn3-c3ccc(Cl)cc3)c2=O)o1`, the inhibition was 34.6%.

Take `CCOc1ccccc1N1CCN(C(=O)CCCc2nc3ccccc3s2)CC1`: the inhibition was 52.9% (active). For the molecule `N#CC(C#N)=C(Nc1ccc(F)cc1)SCc1cccc(Br)c1`, the inhibition is 50.1% (active). Take `CCOC(=O)c1c(C)n(C)c2ccc(OC)c(NC(=O)CN3CCN(C4CCCCC4)CC3)c12`: the inhibition was 23.2%. Turning to `CCOc1ccc(OCCSc2nc3ccccc3o2)cc1`, the inhibition is 42.4%. The figure for `Cc1sc(NC(=O)c2ccco2)nc1-c1ccccc1` is 73% (active); for `CC(C)(C)c1ccc(COn2c(=O)c(-c3ccco3)[n+]([O-])c3ccccc32)cc1` it is 12.9%; for `CC[n+]1c(/C=C2\Sc3ccccc3N2C)ccc2cccc(C)c21` it is 96.8% (active). On to `COc1ccc(CCN(C)C2CC(=O)N(c3ccccc3)C2=O)cc1OC` (configuration not stated), for which the inhibition is 45%. In the case of `COc1ccc(C(=O)NCc2ccccc2)cc1S(=O)(=O)N1CCCc2ccccc21`, the inhibition is 32.7%.

As to `CC1CCCCN1C(=S)NCCc1ccccc1` (configuration not stated), the inhibition is 47.7%. As to `CCn1nc(C)cc1Nc1ccccc1`, the inhibition is 22.3%. With `C/C(=N\NC(=O)c1c[nH]c2ccccc12)c1ccco1`, the inhibition was 26.3%. On to `COC(=O)Nc1nc(C)c(C(=O)c2ccccc2)s1`, for which the inhibition is 44.9%. Take `O=S(=O)(Nc1cccnc1)c1cccs1`: the inhibition was 26.2%. As to `O=C1C(Cl)=C(N2CCN(c3ccccc3[N+](=O)[O-])CC2)C(=O)c2ccccc21`, the inhibition is 47.2%. As for `c1ccc2cc(CSCc3nc4ccccc4[nH]3)ccc2c1`, the inhibition is 42.5%. As to `COc1cccc(NC2=C(Cl)C(=O)OC2OC(=O)c2ccco2)c1` (configuration not stated), the inhibition was 29.2%. `CC(=O)C1=C(O)C(=O)N(CCC(=O)O)C1c1ccc(Cl)cc1Cl` (configuration not stated): the inhibition is 24.1%. For `CN1CCc2cccc3c2[C@@H]1Cc1ccc(O)c(O)c1-3`, the inhibition is 71.3% (active). The figure for `O=C(CCl)Nc1cc(-c2ccccc2)nn1-c1ccccc1` is 68.9% (active); for `COc1cc(N2C(=O)CSC2=S)cc(OC)c1OC` it is 78.7% (active). Regarding `O=C(Cn1cccc(C(F)(F)F)c1=O)c1ccc(Cl)cc1`, the inhibition was 22%.

Turning to `O=C(NC1CCCCC1)c1noc2c1CCCCC2`, the inhibition was 70.2% (active). As for `COc1ccc2[nH]c3c(C)c4ccncc4c(C)c3c2c1`, the inhibition was 94.5% (active). As to `CCOC(=O)c1c(C(F)(F)C(F)(F)C(F)(F)C(F)(F)F)n[nH]c1C`, the inhibition is 30%. `Fc1ccc(NC(=S)N2CCSC2c2cccs2)cc1` (configuration not stated): the inhibition was 17.1%. Take `COc1ccc(OCC(=O)NC(=S)N2CCCc3ccccc32)cc1`: the inhibition was 28.5%. For `CCOC(=O)C1CCCN(C2CC(=O)N(c3cccc(C(F)(F)F)c3)C2=O)C1` (configuration not stated), the inhibition is 32.6%.

`Cc1sc2nc(SCC(=O)NCc3ccco3)n(Cc3ccccc3)c(=O)c2c1C`: the inhibition is 24.6%. Regarding `CCCCOc1ccccc1NC(=O)c1ccco1`, the inhibition is 34.8%. Consider `CCOC(=O)C(=Cc1cc(=O)c(OC)co1)C(=O)OCC`, for which the inhibition is 79.3% (active). With `COc1ccc(/C=C2/CCc3ccccc3C2=O)cc1OC`, the inhibition is 59.9% (active). As for `CC(NC(=O)c1ccc(F)cc1)C(=O)NC1=NCCS1` (configuration not stated), the inhibition was 22.1%. For `O=S(=O)(Nc1ccncc1Cl)c1ccccc1`, the inhibition was 27.6%. For `Cc1ccc(C(=O)/C=C/c2ccc3c(c2)OCO3)o1`, the inhibition was 23.9%. In the case of `O=C(c1ccc(Br)o1)N(c1ccccn1)C1CCCCC1`, the inhibition was 41.8%. The figure for `Cc1ccc(Oc2ccccc2/C=N/O)cc1` is 42.1%; for `CC(=O)Nc1sc2c(c1-c1nc3ccccc3s1)CCN(C(C)C)C2` it is 92.9% (active); for `Cc1cc(NC(=O)/C=C/c2ccccc2Cl)no1` it is 46.5%. For the molecule `Nc1nc(-c2ccc(Oc3ccccc3)cc2)cs1`, the inhibition was 98.5% (active). As to `CC(C)OCCCNC(=O)c1cc2c(=O)n(C)c3ccccc3c2n1C`, the inhibition is 18.5%. Consider `Cc1ccccc1OCC(=O)Nc1sc2c(c1C#N)CCC2`, for which the inhibition is 16.7%. In the case of `Cn1cc(CC(=O)Nc2cccc(C#N)c2)c2ccccc21`, the inhibition was 26.6%. As for `CC(=O)c1ccc(NC(=O)/C=C/c2ccc(C)cc2)cc1`, the inhibition is 48.6%. Consider `CN(C)c1ccc(N=C/C=C2/N(C)c3ccccc3C2(C)C)cc1`, for which the inhibition was 47.2%. On to `CCOc1ccc(C(=O)C(CCC(CN(C)C)C(=O)c2ccc(OCC)cc2)CN(C)C)cc1` (configuration not stated), for which the inhibition was 73% (active). In the case of `O=C1c2ccsc2SCCN1Cc1c(Cl)cccc1Cl`, the inhibition is 53.7% (active). The figure for `Cc1c(-c2ccccc2)[n+](=O)c2c(n1[O-])CCC2` is 22.1%; for `CCc1cccc(C)c1NC(=S)NCCc1c(C)[nH]c2ccc(C)cc12` it is 34.2%. As for `OC(COCc1ccc2c(c1)OCO2)CN1CCN(Cc2ccccc2)CC1` (configuration not stated), the inhibition is 32%. The result for `CC(C)c1nc(SCC(=O)Nc2ccc3c(c2)OCCO3)n[nH]1` reads 19.3%; that for `C(=C\c1nc(N2CCCC2)c2ccccc2n1)/c1ccccc1`, 78.1% (active). As for `c1ccc2[nH]c3cc4ncnc4cc3nc2c1`, the inhibition is 52.8% (active).

Regarding `Cc1nc(-c2ccccc2)cn2c1nc1ccccc12`, the inhibition is 49%.

`C(=C\c1nc(N2CCCCCC2)c2ccccc2n1)/c1ccccc1`: the inhibition is 70.2% (active). The result for `COc1ccccc1OCCN1CSC(=S)N(C)C1` reads 47%. The result for `C=CCNCCOCCSc1ccc(Cl)cc1` reads 45.3%; that for `CCN(CCO)Cc1csc2ccc(Br)cc12`, 41%; that for `CCOC(=O)c1cc([N+](=O)[O-])c([N+](=O)[O-])cc1NC(C)=O`, 24.9%. Consider `C=CCc1cc(Cl)ccc1OCCNCCCOC`, for which the inhibition was 45.8%. `CC(NC(=O)/C(C#N)=C/c1ccc([N+](=O)[O-])o1)c1ccccc1` (configuration not stated): the inhibition is 52.1% (active). Turning to `O=[N+]([O-])c1ccc(N2CCN(c3ccc(Cl)nn3)CC2)c(Cl)c1`, the inhibition was 29.9%. The result for `CC(C)(C)n1nc(-c2ccc(F)cc2)c2c(N)ncnc21` reads 91.7% (active); that for `CC1CCN(c2nc(CN3CCCCC3)nc3scc(-c4ccccc4)c23)CC1`, 65.5% (active). Turning to `CC1CCCCN1S(=O)(=O)c1cnc(Cl)c(Br)c1` (configuration not stated), the inhibition is 68.1% (active).

For `COc1cc(C2Nc3ccccc3C(=O)N2c2ccccc2)ccc1O` (configuration not stated), the inhibition is 27.3%. The figure for `Fc1ccc(Nc2nc(Oc3ccccc3F)nc(N3CCCC3)n2)cc1` is 29.2%. Regarding `CCOC(=O)c1ccc(N2C(=O)CC(N3CCCC(C)C3)C2=O)cc1` (configuration not stated), the inhibition was 35.9%. As to `Cc1cccc(/C(N)=N/OC(=O)c2ccc3c(c2)OCO3)c1`, the inhibition was 54.1% (active).

For `COC(=O)c1ccccc1NC(=O)C1CCN(C(=O)c2cc(OC)cc(OC)c2)CC1`, the inhibition was 20.4%. As for `COc1ccc(C)cc1NC(=O)c1ccc(CN2CCN(c3ccccc3)CC2)cc1`, the inhibition is 47.2%.
